A selection: hits, their analogues and other compounds. The true share with any hit is near 9.5%.
RE007 growth inh = less growth of the S. pombe RE007 Vpr strain; S. pombe RE007 Vpr strain, BacTiter-Glo ATP luminescence, 24 h; Potency, µM (titrated, usually from 92.2 µM), for the others: at the highest dose activity change, negative = less growth, most hits filed as inhibitors; 360,000 compounds, 0.21% hits; active means well fitted falling curve with a large enough effect; inconclusive means small, poorly fitted or top-dose-only effect; inactive means no such curve, though single readings can be large or run the other way; further: on the % scale 0 is the no-effect control and ±100 the full control effect; nearly all actives have a fitted effect of over 50% in size
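Fission yeast strain RE007, carrying one chromosomally integrated HIV-1 vpr copy, was seeded at OD 0.01 in PMG+AL medium with 23 nL pinned compound. After 24 h at 30 °C and 99% humidity, viability was read by BacTiter-Glo luminescence.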
Pf growth 96h = P. falciparum growth inhibition at 96 hour, primary screen for plastid delayed-death inhibitors. P. falciparum luciferase reporter growth, 96 h. Potency, µM (titrated, usually from 28.7 µM), for inactives: top-dose activity change, negative = inhibition, hits mostly inhibitors. 320,000 compounds, 6.9% hits; further: on the % scale 0 is the no-effect control and ±100 the full control effect
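Compounds incubated with erythrocytes infected by luciferase-expressing P. falciparum (2% hematocrit, 0.05% parasitemia final) for 96 hours, 37 C in 5% CO2. Growth inhibition scored as decreased luciferase luminescence.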
Pf growth 48h = P. falciparum growth inhibition at 48 hours (one generation); P. falciparum luciferase growth in erythrocytes, 48 h; Potency, µM (doses to about 28.7 µM), for inactives: top-dose activity change, negative = inhibition, hits mostly inhibitors; 310,000 compounds, 5.9% hits; further: on the % scale 0 is the no-effect control and ±100 the full control effect
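Erythrocytes infected with P. falciparum carrying an integrated firefly luciferase reporter (2% hematocrit, 0.1% parasitemia final) were exposed to compounds in RPMI 1640 with 0.5% Albumax at 37 C, 5% CO2. Growth inhibition was scored as reduced luminescence.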
SARS PLP yeast = inhibitors of SARS-CoV papain-like protease in yeast; Potency, µM (doses to about 32.9 µM), inactives show top-dose activity, positive = growth rescue, actives largely listed as activators; AID 485353; S. cerevisiae expressing SARS-CoV PLpro, growth rescue; 330,000 compounds, 0.19% hits; calls by dose curve; further: 0% is about no effect; nearly all actives have a fitted effect of over 55% in size
NS1 inh = blocks influenza NS1 protein function | Potency, µM (doses to about 46.1 µM), inactives show at the top dose activity, positive = more growth | 270,000 compounds, 0.4% hits; calls by dose curve; further: actives are rising curves; nearly all actives have a fitted effect of over 50% in size
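Growth recovery, yeast-based: influenza A NS1 expressed in S. cerevisiae causes slow growth, and suppressors are detected by OD600. The parent strain without NS1 is used as positive control.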
* = called active by the depositor; ? = inconclusive; · = not tested or not shown; [ ] = another dose, or the depositor's remark. Unless noted, the call rests on the fitted dose curve; in most records, active means well fitted inhibition curve with a large enough effect; inconclusive means small, poorly fitted or top-dose-only effect, or another doubt; inactive means no such curve, though single readings can be large or run the other way. Potency means the concentration at half of the fitted maximal effect.

SMILES | RE007 growth inh | Pf growth 96h | Pf growth 48h | SARS PLP yeast | NS1 inh
Cc1cccc(N2CCN(C(=O)c3ccc(NS(=O)(=O)c4ccc5[nH]c(=O)[nH]c5c4)cc3)CC2)c1C | 14% | 8.3µM* | ? | 2% | ?
O=C(NCc1cc(Cl)cc(Cl)c1)c1csc([C@@H]2C[C@H](O)[C@@H](CO)O2)n1 | 12% | · | · | · | ·
CC(=O)Nc1ccc(N2C(C(C)=O)=NN(c3ccccc3)C2c2cccs2)cc1 (stereo not given) | 1% | ? | ? | 1% | 12%
O=C(O)CC(SCC(=O)Nc1ccc(Cl)c(S(=O)(=O)N2CCOCC2)c1)C(=O)O (stereo not given) | 7% | 71% | 41% | 1% | 4%
COc1ccc2cc(/C=C/C(=O)N3CCN(CC(=O)N4CCCCCC4)CC3)ccc2c1 | -2% | ? | 6.6µM* | 0% | -7%
CN1/C(=C\C=C\C2=[N+](C)c3ccc4ccccc4c3C2(C)C)C(C)(C)c2ccccc21 | · | 0.33µM* | 1.3µM* | -31% | -127%
CC1(C(=O)NS(=O)(=O)Cc2ccccc2C(F)(F)F)CCN1C(=O)Cc1ccccc1 (stereo not given) | -5% | · | · | · | ·
Cc1nc2c(-c3ccc(F)cc3)c(C)nn2c(C)c1CCC(=O)Nc1ccccc1F | 8% | 9.3µM* | ? | 1% | -6%
Cc1cccc(Sc2ccc([N+](=O)[O-])cc2[N+](=O)[O-])n1 | -16% | 8.3µM* | ? | -14% | -3%
C[C@H](Oc1ccc(Oc2cnc3ccc(Cl)cc3n2)cc1)C(=O)O | · | · | · | · | -8%
O=C(Cc1ccccc1)NNS(=O)(=O)c1ccccc1[N+](=O)[O-] | -2% | 20% | 16% | 2% | 6%
CCCn1c(SCC(=O)N2CCc3ccccc32)n[nH]c1=O | -16% | · | · | -5% | ·
CCN(CC)CCNC(=O)c1ccc(NC(=O)c2cn(-c3ccccc3)nc2-c2cccs2)cc1 | 23% | ? | 12µM* | -1% | 2%
O=C(CCCOC(=O)c1ccc(O)cc1O)c1ccc(Br)cc1 | -7% | 5% | 32% | -2% | ·
Cc1ccc(C)c(CNc2ccc(S(=O)(=O)N3CCCCC3)cc2)c1 | 20% | ? | 12µM* | 1% | ·
CCN(CC(=O)Nc1cc(Cl)ccc1C)C(=O)c1nc2nc(C)cc(C)n2n1 | -11% | -21% | -1% | 6% | ·
Cc1nnc(-c2cccc(Br)c2)c2cn(-c3ccc(Br)cc3)nc12 | 2% | 2.6µM* | ? | -14% | 7%
Nc1cc(F)ccc1N1CCCCCC1 | 0% | 144% | 1µM* | -3% | ·
COc1cc(/C=N\NC(=O)CC(=O)NCCc2ccccc2)ccc1O | -12% | 10µM* | -1% | 0% | 4%
CC(=O)O[C@]1(C)N=NC2(CCCCC2)O1 | · | · | · | · | -2%
CS(=O)(=O)N1CCN(Cc2ccc(C(F)(F)F)cc2)CC1 | 11% | 9.3µM* | · | 0% | -104%
CC(C)N(CC(O)c1cccc([N+](=O)[O-])c1)C(C)C (stereo not given) | 4% | 14% | ? | 4% | 16%
Fc1cccc(Cn2cc(C(=S)N3CCCCC3)c3ccccc32)c1 | 18% | ? | 12µM* | -9% | 0%
CCOC(=O)Cn1nc2oc(=O)c(CCN3CCN(c4ccccc4OC)CC3)c(C)c2c1C | -12% | · | · | · | ·
COc1ccc(-c2nc3c(c(SCC(=O)Nc4cccc(O)c4)n2)Cc2c(CO)cnc(C)c2O3)cc1 | 15% | 4% | 9.3µM* | -9% | 16%
SMILES | RE007 growth inh | Pf growth 96h | Pf growth 48h | SARS PLP yeast | NS1 inh
CCN(C(=O)COC(=O)c1cc(C)n(-c2ccc(F)cc2)c1C)C1CCS(=O)(=O)C1 (stereo not given) | 7% | -10% | ? | 7% | 1%
CC(C)COCc1ccc(O)c2ncccc12 | ? | 8% | ? | -1% | -36%
O=C(Cc1ccccc1)Nc1ccccc1N1CCN(c2ccccc2)CC1 | 16% | · | 9.3µM* | 2% | -50%
Cc1nnc2sc(SCC(=O)Nc3ccc(Br)cc3)nn2c1=O | 2% | ? | ? | 0% | 4%
OC1COCOC1C(O)C1OCOCC1O (stereo not given) | -8% | · | · | · | ·
Cc1cc(C)c2nc(Nc3nc(-c4ccccc4)cc(=O)[nH]3)nc(C)c2c1 | -11% | 3.7µM* | 1.7µM* | 1% | 1%
O=C(NCCN1CCCC1)c1cccc(Cl)c1 | -11% | 38% | 8% | 0% | 4%
CNc1ncnc2c1ncn2[C@H]1C[C@H](OP(=O)(O)O)[C@@H](COP(=O)(O)O)O1 | · | · | · | · | -1%
O=C1/C(=C\c2cc3c(cc2Cl)OCO3)N2CCC1CC2 | 0% | 5.9µM* | 21% | -3% | 2%
O=C(OCc1ccccc1)N1C=CC2CC1c1c(Cl)cccc12 (stereo not given) | -3% | · | · | · | ·
Cc1cccc(CNC(=O)c2cc(S(=O)(=O)N3CCOCC3)cn2C)c1 | -2% | 14% | 3% | 1% | -2%
CCOc1ccc(C(C)(C)C)cc1S(=O)(=O)n1nc(C)cc1C | -7% | 8.3µM* | 4.7µM* | 3% | -6%
CC(C)C(C)NC(=O)CN1C(=O)NC(c2ccccc2)(c2ccccc2)C1=O (stereo not given) | -2% | -4% | -9% | 3% | 18%
C[C@H](CO)N1C[C@H](C)[C@@H](CN(C)S(C)(=O)=O)Oc2c(NC(=O)C3CC3)cccc2C1=O | 4% | · | · | 0% | ·
Cc1nc2c(-c3ccccc3)c(C)nn2c(C)c1CCC(=O)NC(C)CCc1ccco1 (stereo not given) | -3% | 10µM* | · | -2% | 1%
CN(Cc1ccc(Cl)c(Cl)c1)C(=O)C1=CC=CN2CCS(=O)(=O)N=C12 | -28% | 1.5µM* | 9.3µM* | -3% | ·
Cc1nn(CC(=O)NCCc2ccc(Cl)cc2Cl)c(C)c1[N+](=O)[O-] | 45% | ? | 12µM* | 15% | -5%
O=C(CN1CCN(c2ccccn2)CC1)N1c2ccccc2Sc2ccc(C(F)(F)F)cc21 | -3%[3.69 µM] | · | 4.7µM* | -11% | -145%
COc1ccc(CCN(C)C(=O)C(CCSC)NC(=O)c2ccco2)cc1OC (stereo not given) | 5% | -2% | 2% | 5% | ·
CC(C)(C)NC(=O)C(c1cc2ccccc2o1)n1c(-c2ccc(-c3ccccc3)cc2)nc2ccccc21 (stereo not given) | -11% | · | · | · | ·
Cc1cc(C)cc(C(=O)OC2CC3CCC(C2)N3C)c1 (stereo not given) | · | 17% | -4% | · | ·
